# Experimental data reported in PubChem BioAssay AID1159580 (chemical genetic matrix, 2015).
# “And” between values parts separate entries of the source, which are not always exact repeats. Equal entries are not always repeated. Screen size: about 5,500 compounds; about 2,000 (36%) were called active. Roughly 18% stayed inconclusive and do not appear here. Some of the results follow. Unmarked numbers belong to inactive results. Cut-off read from the data, not from the text of the source: active = normalized growth mostly below about 0.91 (no sharp cut-off); inconclusive = no clear call, values can overlap the other calls; inactive = mostly above about 0.92.
# Experiment: chemical genetic growth profiling, strain panel (AID 1159580);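 note: tested at 20 µM; growth read once vehicle control cultures reached saturation at 30 °C; 1 = growth at the plate median or of vehicle wells; lower values mean less growth of the strain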
# Conditions: growth OD
smiles,measurement,setting,value
OCC(S)CS (stereo not given),normalized growth,"S. cerevisiae deletion strains, locus YAL013W, strain DEP1, active compounds read low",0.987
same,normalized growth,"S. cerevisiae deletion strains, locus YBR021W, strain FUR4, active compounds read low",0.999
same,normalized growth,"S. cerevisiae deletion strains, locus YBR229C, strain ROT2, active compounds read low",0.96
same,normalized growth,"S. cerevisiae deletion strains, locus YCL029C, strain bik1, active compounds read low",0.983
same,normalized growth,"S. cerevisiae deletion strains, locus YDL035C, strain GPR1, active compounds read low",0.979
same,normalized growth,"S. cerevisiae deletion strains, locus YDL074C, strain BRE1, active compounds read low",0.963
same,normalized growth,"S. cerevisiae deletion strains, locus YDL101C, strain DUN1, active compounds read low",0.985
same,normalized growth,"S. cerevisiae deletion strains, locus YDL134C, strain PPH21, active compounds read low",0.976
same,normalized growth,"S. cerevisiae deletion strains, locus YDL185W, strain tfp1, active compounds read low",0.935
same,normalized growth,"S. cerevisiae deletion strains, locus YDL192W, strain arf1, active compounds read low",0.964
same,normalized growth,"S. cerevisiae deletion strains, locus YDR101C, strain arx1, active compounds read low",0.978
same,normalized growth,"S. cerevisiae deletion strains, locus YDR150W, strain NUM1, active compounds read low",0.981
same,normalized growth,"S. cerevisiae deletion strains, locus YDR162C, strain NBP2, active compounds read low",0.966
same,normalized growth,"S. cerevisiae deletion strains, locus YDR318W, strain mcm21, active compounds read low",1
same,normalized growth,"S. cerevisiae deletion strains, locus YDR388W, active compounds read low",0.982
same,normalized growth,"S. cerevisiae deletion strains, locus YDR502C, strain sam2, active compounds read low",0.974
same,normalized growth,"S. cerevisiae deletion strains, locus YER110C, active compounds read low",0.983
same,normalized growth,"S. cerevisiae deletion strains, locus YER155C, strain BEM2, active compounds read low",0.999
same,normalized growth,"S. cerevisiae deletion strains, locus YER167W, strain BCK2, active compounds read low",1.02
same,normalized growth,"S. cerevisiae deletion strains, locus YGL078C, strain dbp3, active compounds read low",0.992
same,normalized growth,"S. cerevisiae deletion strains, locus YGL086W, strain mad1, active compounds read low",1.01
same,normalized growth,"S. cerevisiae deletion strains, locus YGL248W, strain PDE1, active compounds read low",0.972
same,normalized growth,"S. cerevisiae deletion strains, locus YGR078C, strain PAC10, active compounds read low",0.972
same,normalized growth,"S. cerevisiae deletion strains, locus YGR135W, strain pre9, active compounds read low",0.962
same,normalized growth,"S. cerevisiae deletion strains, locus YGR229C, strain SMI1, active compounds read low",0.986
same,normalized growth,"S. cerevisiae deletion strains, locus YGR252W, strain gcn5, active compounds read low",0.949
same,normalized growth,"S. cerevisiae deletion strains, locus YHR030C, strain SLT2, active compounds read low",1.01 and 0.959
same,normalized growth,"S. cerevisiae deletion strains, locus YHR079C, strain IRE1 (second series), active compounds read low",1.01
same,normalized growth,"S. cerevisiae deletion strains, locus YHR079C, strain IRE1, active compounds read low",0.931
same,normalized growth,"S. cerevisiae deletion strains, locus YHR094C, strain hxt1, active compounds read low",0.98
same,normalized growth,"S. cerevisiae deletion strains, locus YHR129C, strain ARP1, active compounds read low",1
same,normalized growth,"S. cerevisiae deletion strains, locus YHR200W, strain rpn10, active compounds read low",0.974
same,normalized growth,"S. cerevisiae deletion strains, locus YIL066C, strain RNR3, active compounds read low",0.967
same,normalized growth,"S. cerevisiae deletion strains, locus YIL073C, strain SPO22, active compounds read low",1.03
same,normalized growth,"S. cerevisiae deletion strains, locus YIL125W, strain kgd1, active compounds read low",0.966
same,normalized growth,"S. cerevisiae deletion strains, locus YIR030C, strain dcg1, active compounds read low",0.989
same,normalized growth,"S. cerevisiae deletion strains, locus YJL095W, strain BCK1, active compounds read low",1.01 and 0.978
same,normalized growth,"S. cerevisiae deletion strains, locus YJL134W, strain LCB3, active compounds read low",0.994
same,normalized growth,"S. cerevisiae deletion strains, locus YJL168C, strain set2, active compounds read low",0.984
same,normalized growth,"S. cerevisiae deletion strains, locus YJL187C, strain SWE1 (second series), active compounds read low",0.973
same,normalized growth,"S. cerevisiae deletion strains, locus YJR043C, strain POL32, active compounds read low",1.3 [resistant] (active)
same,normalized growth,"S. cerevisiae deletion strains, locus YJR066W, strain TOR1, active compounds read low",0.933
same,normalized growth,"S. cerevisiae deletion strains, locus YJR075W, strain HOC1, active compounds read low",0.974
same,normalized growth,"S. cerevisiae deletion strains, locus YKL009W, strain mrt4, active compounds read low",1
same,normalized growth,"S. cerevisiae deletion strains, locus YKL068W, active compounds read low",0.984
same,normalized growth,"S. cerevisiae deletion strains, locus YKL085W, strain MDH1 (second series), active compounds read low",1.04
same,normalized growth,"S. cerevisiae deletion strains, locus YKL085W, strain MDH1, active compounds read low",1.04
same,normalized growth,"S. cerevisiae deletion strains, locus YKL190W, strain CNB1, active compounds read low",0.985
same,normalized growth,"S. cerevisiae deletion strains, locus YKR001C, strain vps1, active compounds read low",0.978
same,normalized growth,"S. cerevisiae deletion strains, locus YLR039C, strain RIC1, active compounds read low",1
same,normalized growth,"S. cerevisiae deletion strains, locus YLR058C, strain SHM2, active compounds read low",0.984
same,normalized growth,"S. cerevisiae deletion strains, locus YLR102C, strain apc9, active compounds read low",0.979
same,normalized growth,"S. cerevisiae deletion strains, locus YLR113W, strain HOG1, active compounds read low",1.02
same,normalized growth,"S. cerevisiae deletion strains, locus YLR262C, strain YPT6, active compounds read low",0.996
same,normalized growth,"S. cerevisiae deletion strains, locus YLR268W, strain sec22, active compounds read low",0.955
same,normalized growth,"S. cerevisiae deletion strains, locus YLR330W, strain CHS5, active compounds read low",1.01
same,normalized growth,"S. cerevisiae deletion strains, locus YLR342W, strain FKS1 (second series), active compounds read low",1.01
same,normalized growth,"S. cerevisiae deletion strains, locus YLR371W, strain rom2, active compounds read low",0.986
same,normalized growth,"S. cerevisiae deletion strains, locus YLR418C, strain cdc73, active compounds read low",0.941
same,normalized growth,"S. cerevisiae deletion strains, locus YML016C, strain PPZ1, active compounds read low",1
same,normalized growth,"S. cerevisiae deletion strains, locus YML032C, strain rad52, active compounds read low",0.973
same,normalized growth,"S. cerevisiae deletion strains, locus YML124C, strain tub3, active compounds read low",0.989
same,normalized growth,"S. cerevisiae deletion strains, locus YMR078C, strain ctf18, active compounds read low",0.995
same,normalized growth,"S. cerevisiae deletion strains, locus YMR223W, strain ubp8, active compounds read low",0.999
same,normalized growth,"S. cerevisiae deletion strains, locus YMR263W, strain SAP30, active compounds read low",0.974
same,normalized growth,"S. cerevisiae deletion strains, locus YMR307W, strain GAS1, active compounds read low",1.08
same,normalized growth,"S. cerevisiae deletion strains, locus YNL067W, strain RPL9B, active compounds read low",0.964
same,normalized growth,"S. cerevisiae deletion strains, locus YNL128W, strain TEP1, active compounds read low",0.974
same,normalized growth,"S. cerevisiae deletion strains, locus YNL153C, strain GIM3, active compounds read low",0.973
same,normalized growth,"S. cerevisiae deletion strains, locus YNL183C, strain NPR1, active compounds read low",0.97
same,normalized growth,"S. cerevisiae deletion strains, locus YNL233W, strain BNI4, active compounds read low",1
same,normalized growth,"S. cerevisiae deletion strains, locus YNL250W, strain rad50, active compounds read low",0.973
same,normalized growth,"S. cerevisiae deletion strains, locus YNL271C, strain bni1, active compounds read low",0.988
same,normalized growth,"S. cerevisiae deletion strains, locus YNL298W, strain CLA4, active compounds read low",0.978
same,normalized growth,"S. cerevisiae deletion strains, locus YNL307C, strain MCK1, active compounds read low",0.998
same,normalized growth,"S. cerevisiae deletion strains, locus YNL322C, strain KRE1, active compounds read low",0.978
same,normalized growth,"S. cerevisiae deletion strains, locus YNR052C, strain pop2, active compounds read low",0.987
same,normalized growth,"S. cerevisiae deletion strains, locus YOL006C, strain TOP1, active compounds read low",0.849
same,normalized growth,"S. cerevisiae deletion strains, locus YOL012C, strain htz1",0.787
same,normalized growth,"S. cerevisiae deletion strains, locus YOL147C, strain pex11, active compounds read low",0.987
same,normalized growth,"S. cerevisiae deletion strains, locus YOR061W, strain CKA2, active compounds read low",0.969
same,normalized growth,"S. cerevisiae deletion strains, locus YOR069W, strain VPS5, active compounds read low",1.14 [resistant] (active)
same,normalized growth,"S. cerevisiae deletion strains, locus YOR136W, strain idh2, active compounds read low",0.992
same,normalized growth,"S. cerevisiae deletion strains, locus YOR144C, strain elg1, active compounds read low",0.976
same,normalized growth,"S. cerevisiae deletion strains, locus YOR184W, strain ser1, active compounds read low",0.996
same,normalized growth,"S. cerevisiae deletion strains, locus YOR231W, strain MKK1, active compounds read low",0.921
same,normalized growth,"S. cerevisiae deletion strains, locus YOR316C, strain cot1, active compounds read low",0.979
same,normalized growth,"S. cerevisiae deletion strains, locus YPL055C, strain LGE1, active compounds read low",0.955
same,normalized growth,"S. cerevisiae deletion strains, locus YPL256C, strain CLN2, active compounds read low",1.01
same,normalized growth,"S. cerevisiae deletion strains, locus YPR119W, strain clb2, active compounds read low",0.994
same,normalized growth,"S. cerevisiae deletion strains, locus YPR141C, strain kar3, active compounds read low",0.967
same,normalized growth,"S. cerevisiae deletion strains, locus YPR163C, strain tif3, active compounds read low",0.988
same,normalized growth,"S. cerevisiae deletion strains, locus YPR167C, strain met16, active compounds read low",0.968
same,normalized growth,"S. cerevisiae deletion strains, strain wtn01, active compounds read low",0.961
same,normalized growth,"S. cerevisiae strains, strain wild type, active compounds read low",0.99
